Drawing on ChEMBL document CHEMBL3988442, “University of Dundee, Small-Polar-MMV Screening Library” (2021), this text covers Percent Effect for ten compounds.

SMILES strings stand for the structures. For some assays here: Entries with a potency or affinity are not part of this list.

Design in all cases: scale not given: direction of the effect not stated beside the values
Experiment [1] concerns the target Protein translocase subunit SecA (Escherichia coli (strain K12)) (UniProt P10408). Description: Assay to Identify E. coli SecA ATPase Inhibitors. It counts as functional. Conditions: 30 µM.
Experiment [2] addresses T1, Ubiquitin-activating enzyme e1, putative (Leishmania donovani (strain BPK282A1)) (UniProt E9BSI1).
T1 sequence (whole entry): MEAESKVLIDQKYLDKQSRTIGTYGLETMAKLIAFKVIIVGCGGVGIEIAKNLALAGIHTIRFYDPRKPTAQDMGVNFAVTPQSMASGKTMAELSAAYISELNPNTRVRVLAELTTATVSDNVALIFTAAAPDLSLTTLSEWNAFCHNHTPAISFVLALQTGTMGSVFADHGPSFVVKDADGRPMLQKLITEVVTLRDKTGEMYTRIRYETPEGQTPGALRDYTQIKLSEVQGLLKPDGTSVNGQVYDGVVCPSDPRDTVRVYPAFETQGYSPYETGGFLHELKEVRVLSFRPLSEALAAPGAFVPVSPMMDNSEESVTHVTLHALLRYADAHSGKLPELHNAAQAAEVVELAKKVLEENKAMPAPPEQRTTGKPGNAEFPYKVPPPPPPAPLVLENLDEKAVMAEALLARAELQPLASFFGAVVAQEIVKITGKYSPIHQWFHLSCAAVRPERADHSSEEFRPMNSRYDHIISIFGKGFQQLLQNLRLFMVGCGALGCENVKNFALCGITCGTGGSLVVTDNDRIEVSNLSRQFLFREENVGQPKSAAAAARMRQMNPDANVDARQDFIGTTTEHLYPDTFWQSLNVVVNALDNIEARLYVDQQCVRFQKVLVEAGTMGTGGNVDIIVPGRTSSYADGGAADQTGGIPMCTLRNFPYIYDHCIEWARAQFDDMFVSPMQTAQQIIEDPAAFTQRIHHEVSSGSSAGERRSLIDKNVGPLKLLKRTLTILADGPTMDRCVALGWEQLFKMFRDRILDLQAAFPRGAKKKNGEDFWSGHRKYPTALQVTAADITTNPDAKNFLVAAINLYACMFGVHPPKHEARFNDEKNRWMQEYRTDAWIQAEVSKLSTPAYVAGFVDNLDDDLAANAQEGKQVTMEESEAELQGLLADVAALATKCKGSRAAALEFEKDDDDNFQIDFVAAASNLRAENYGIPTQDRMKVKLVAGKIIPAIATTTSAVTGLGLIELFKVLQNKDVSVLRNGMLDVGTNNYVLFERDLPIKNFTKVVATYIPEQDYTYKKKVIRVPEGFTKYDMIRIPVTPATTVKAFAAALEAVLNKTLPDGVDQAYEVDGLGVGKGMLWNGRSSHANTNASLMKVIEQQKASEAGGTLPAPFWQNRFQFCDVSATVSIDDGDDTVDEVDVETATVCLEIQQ
The experiment is described as follows: Leishmania donovani Ubiquitin Activating Enzyme (LdE1). Conditions: 30 µM. It counts as functional.

Experiment [3] has as its target AMP-activated protein kinase, AMPK (Homo sapiens) (UniProt P54646+O43741+P54619+Q9UGJ0+Q9Y478+Q13131+Q9UGI9). Description: AMP-dependent Kinase enzyme assay. An in vitro enzyme assay that detects ADP turnover that is directly proportional to AMPK activity. This uses naive AMPK that is activated during the assay with MK-8722. It counts as functional. Conditions: 30 µM.

The target in experiment [4] is Sialic acid-binding Ig-like lectin 9 (Homo sapiens) (UniProt Q9Y336). Description: Hs-Siglec9 ALPHAscreen SOP 20170721. Conditions: 10 µM. (In general: In Alpha technology, singlet oxygen from a donor bead excites a nearby acceptor bead.)
The subject of the next experiment is Trypanosoma cruzi. The experiment is described as follows: Trypanosoma cruzi phosphomannomutase and mannose-1-phosphate guanylyltransferase assay. It counts as functional. Conditions: 10 µM.
The target in experiment [5] is T2, Arginase-2, mitochondrial (Homo sapiens) (UniProt P78540).
T2 sequence (whole entry): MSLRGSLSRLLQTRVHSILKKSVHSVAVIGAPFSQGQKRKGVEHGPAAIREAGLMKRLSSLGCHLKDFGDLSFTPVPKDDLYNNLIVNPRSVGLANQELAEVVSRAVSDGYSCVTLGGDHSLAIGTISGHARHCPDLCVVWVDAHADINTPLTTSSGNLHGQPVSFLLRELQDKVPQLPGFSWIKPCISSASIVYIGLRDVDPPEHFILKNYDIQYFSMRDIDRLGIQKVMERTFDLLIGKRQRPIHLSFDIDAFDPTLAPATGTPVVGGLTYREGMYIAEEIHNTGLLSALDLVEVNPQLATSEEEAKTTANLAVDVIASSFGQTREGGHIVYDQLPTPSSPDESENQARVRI
Description: in vitro enzyme assay to detect the production of urea directly proportional to the activity of Arginase II. Also: in the data most compounds retested in dose-response had high values. Conditions: 33.3 µM. It counts as functional.

The target in experiment [6] is T3, Proteasome subunit beta (Trypanosoma cruzi) (UniProt O96673).
T3 sequence (whole entry): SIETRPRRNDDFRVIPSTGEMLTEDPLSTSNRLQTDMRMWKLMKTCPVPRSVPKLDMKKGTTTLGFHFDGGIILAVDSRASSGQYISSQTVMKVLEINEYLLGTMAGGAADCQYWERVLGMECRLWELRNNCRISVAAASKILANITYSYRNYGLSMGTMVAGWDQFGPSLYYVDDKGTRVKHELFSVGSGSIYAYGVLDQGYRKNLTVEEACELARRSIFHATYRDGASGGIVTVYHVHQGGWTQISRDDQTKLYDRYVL
Description: Trypanosoma cruzi proteasome chymotrypsin-like activity (TcProtChymo) assay. Also: in the data most compounds retested in dose-response had high values. The experiment is classed as functional. Conditions: 9.37 µM.

The next experiment is filed under the species Homo sapiens. The experiment is described as follows: To identify inhibition of the IFN signalling (Jak-Stat) pathway via expression of an eGFP reporter gene under the control of an IFN-stimulated response element (ISRE) containing MxA promoter. It counts as functional. Conditions: 30 µM.
For experiment [7], the target named is T4, Tyrosyl-tRNA synthetase, putative (Trypanosoma cruzi (strain CL Brener)) (UniProt Q4DSP6).
T4 sequence (whole entry): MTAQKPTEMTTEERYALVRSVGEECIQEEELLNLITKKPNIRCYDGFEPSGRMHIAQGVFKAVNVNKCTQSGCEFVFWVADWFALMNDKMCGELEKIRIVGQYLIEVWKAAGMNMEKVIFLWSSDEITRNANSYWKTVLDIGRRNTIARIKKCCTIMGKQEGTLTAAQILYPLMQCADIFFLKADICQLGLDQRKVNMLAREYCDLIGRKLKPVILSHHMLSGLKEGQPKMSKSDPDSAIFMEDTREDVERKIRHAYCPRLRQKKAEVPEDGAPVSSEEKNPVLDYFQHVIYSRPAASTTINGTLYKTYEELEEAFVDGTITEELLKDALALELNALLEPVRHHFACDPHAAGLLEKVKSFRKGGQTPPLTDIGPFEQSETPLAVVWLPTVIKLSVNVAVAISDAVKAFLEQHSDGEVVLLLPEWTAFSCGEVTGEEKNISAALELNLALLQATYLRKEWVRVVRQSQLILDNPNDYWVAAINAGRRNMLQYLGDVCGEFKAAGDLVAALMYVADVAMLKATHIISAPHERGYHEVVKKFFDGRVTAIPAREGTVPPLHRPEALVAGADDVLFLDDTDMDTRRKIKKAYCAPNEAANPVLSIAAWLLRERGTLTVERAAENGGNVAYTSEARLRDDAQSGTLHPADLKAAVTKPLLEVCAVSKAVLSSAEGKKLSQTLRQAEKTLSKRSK
The experiment is described as follows: Trypanosoma cruzi tyrosyl tRNA synthetase (TcYRS) _High Tyrosine SOP. Also: in the data most compounds retested in dose-response had high values. Conditions: 30 µM. The experiment is classed as functional.

In experiment [8] the target is T4, Tyrosyl-tRNA synthetase, putative (Trypanosoma cruzi (strain CL Brener)). Description: Trypanosoma cruzi tyrosyl tRNA synthetase (TcYRS) SOP. The experiment is classed as functional. Conditions: 30 µM.
The target in experiment [9] is Chromo domain-containing protein 1 (Saccharomyces cerevisiae (strain ATCC 204508 / S288c) (Baker's yeast)) (UniProt P32657). The experiment is described as follows: ScCHD-1 Enzyme Inhibition Assay. Also: in the data most compounds retested in dose-response had high values. Conditions: 30 µM. It counts as functional.
Chain of Chromo domain-containing protein 1 (Saccharomyces cerevisiae (strain ATCC 204508 / S288c) (Baker's yeast)) (P32657 whole entry, the tested form may be a part): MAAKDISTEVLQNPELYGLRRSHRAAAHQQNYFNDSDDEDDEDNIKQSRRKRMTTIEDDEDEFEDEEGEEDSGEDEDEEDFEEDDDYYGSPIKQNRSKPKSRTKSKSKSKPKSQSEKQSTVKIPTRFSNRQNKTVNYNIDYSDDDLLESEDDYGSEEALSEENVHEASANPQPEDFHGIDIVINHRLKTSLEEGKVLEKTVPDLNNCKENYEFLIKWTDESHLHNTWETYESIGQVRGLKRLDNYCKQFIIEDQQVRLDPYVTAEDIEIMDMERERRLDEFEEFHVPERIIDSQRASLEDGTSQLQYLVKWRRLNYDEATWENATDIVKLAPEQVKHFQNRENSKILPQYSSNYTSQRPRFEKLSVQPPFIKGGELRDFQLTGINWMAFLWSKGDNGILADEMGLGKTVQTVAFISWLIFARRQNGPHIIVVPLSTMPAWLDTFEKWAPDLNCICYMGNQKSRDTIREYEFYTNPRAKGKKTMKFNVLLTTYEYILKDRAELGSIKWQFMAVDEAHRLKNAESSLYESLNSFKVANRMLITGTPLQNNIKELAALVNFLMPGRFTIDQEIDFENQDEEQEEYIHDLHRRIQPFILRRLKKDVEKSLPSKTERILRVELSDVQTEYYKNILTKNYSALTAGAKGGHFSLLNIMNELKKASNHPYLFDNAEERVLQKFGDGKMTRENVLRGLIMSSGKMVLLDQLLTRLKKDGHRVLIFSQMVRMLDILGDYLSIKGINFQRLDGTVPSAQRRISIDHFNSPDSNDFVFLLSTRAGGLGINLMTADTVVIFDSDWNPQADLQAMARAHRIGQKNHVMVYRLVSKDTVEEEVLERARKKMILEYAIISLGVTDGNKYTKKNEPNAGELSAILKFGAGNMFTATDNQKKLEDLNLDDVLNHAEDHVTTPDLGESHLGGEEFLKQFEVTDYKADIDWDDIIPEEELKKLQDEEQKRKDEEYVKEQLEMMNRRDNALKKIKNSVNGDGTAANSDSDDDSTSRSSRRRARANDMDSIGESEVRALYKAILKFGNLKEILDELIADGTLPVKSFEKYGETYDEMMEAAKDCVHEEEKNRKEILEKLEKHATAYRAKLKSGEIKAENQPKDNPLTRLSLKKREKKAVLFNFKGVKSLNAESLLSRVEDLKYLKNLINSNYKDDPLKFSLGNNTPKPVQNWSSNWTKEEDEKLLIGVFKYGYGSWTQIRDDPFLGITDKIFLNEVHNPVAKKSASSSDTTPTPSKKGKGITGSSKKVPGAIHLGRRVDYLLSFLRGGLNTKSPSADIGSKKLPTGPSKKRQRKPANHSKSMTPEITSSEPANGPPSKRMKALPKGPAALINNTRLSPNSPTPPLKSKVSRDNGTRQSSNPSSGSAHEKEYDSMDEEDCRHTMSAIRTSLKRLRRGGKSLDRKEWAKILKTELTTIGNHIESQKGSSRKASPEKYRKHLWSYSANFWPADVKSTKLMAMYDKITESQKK

Chain of Protein translocase subunit SecA (Escherichia coli (strain K12)) (P10408 whole entry): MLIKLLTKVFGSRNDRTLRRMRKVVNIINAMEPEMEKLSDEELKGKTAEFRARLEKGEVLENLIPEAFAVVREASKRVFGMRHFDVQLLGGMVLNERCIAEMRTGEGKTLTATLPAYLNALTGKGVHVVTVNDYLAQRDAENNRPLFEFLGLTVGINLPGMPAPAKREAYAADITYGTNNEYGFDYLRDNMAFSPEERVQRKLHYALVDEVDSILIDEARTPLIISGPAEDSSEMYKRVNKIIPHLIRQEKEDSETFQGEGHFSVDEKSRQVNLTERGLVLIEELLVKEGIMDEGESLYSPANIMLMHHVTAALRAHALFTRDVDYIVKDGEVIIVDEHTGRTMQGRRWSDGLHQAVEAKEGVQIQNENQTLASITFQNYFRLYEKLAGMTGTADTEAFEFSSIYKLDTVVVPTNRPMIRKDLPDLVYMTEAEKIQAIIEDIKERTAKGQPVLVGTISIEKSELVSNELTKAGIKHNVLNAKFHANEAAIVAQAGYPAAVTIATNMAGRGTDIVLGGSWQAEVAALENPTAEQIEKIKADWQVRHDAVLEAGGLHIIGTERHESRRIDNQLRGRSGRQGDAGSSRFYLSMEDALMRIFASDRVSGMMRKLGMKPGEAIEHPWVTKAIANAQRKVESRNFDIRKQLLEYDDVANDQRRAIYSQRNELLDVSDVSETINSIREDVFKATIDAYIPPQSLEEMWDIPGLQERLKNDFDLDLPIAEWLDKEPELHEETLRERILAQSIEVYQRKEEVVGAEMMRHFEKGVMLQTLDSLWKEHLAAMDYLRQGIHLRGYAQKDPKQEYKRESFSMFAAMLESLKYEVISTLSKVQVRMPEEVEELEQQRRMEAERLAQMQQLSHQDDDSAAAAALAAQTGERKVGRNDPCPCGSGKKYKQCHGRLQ
Chain of Sialic acid-binding Ig-like lectin 9 (Homo sapiens) (Q9Y336 whole entry): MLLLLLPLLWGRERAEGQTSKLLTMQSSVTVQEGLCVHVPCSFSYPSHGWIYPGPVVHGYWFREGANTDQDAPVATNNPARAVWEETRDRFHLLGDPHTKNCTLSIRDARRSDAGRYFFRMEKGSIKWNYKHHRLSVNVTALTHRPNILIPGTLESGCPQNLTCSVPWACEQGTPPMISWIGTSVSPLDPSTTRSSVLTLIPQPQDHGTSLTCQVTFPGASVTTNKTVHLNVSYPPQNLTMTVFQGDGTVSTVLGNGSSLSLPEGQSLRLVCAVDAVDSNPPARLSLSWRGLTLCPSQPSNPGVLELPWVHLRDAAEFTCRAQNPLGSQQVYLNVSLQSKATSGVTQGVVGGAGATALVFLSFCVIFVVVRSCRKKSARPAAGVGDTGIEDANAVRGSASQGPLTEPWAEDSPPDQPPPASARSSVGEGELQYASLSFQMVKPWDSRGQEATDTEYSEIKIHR

On to `CN(C)CC1(O)CCN(S(=O)(=O)c2ccc(F)c(F)c2)C1` (stereo not given), for which the Percent Effect in [1] was -6.44%; in experiment [2], 23%; in experiment [3], -0.681%; in experiment [4], -1.29%; in the experiment with Trypanosoma cruzi, 5.34%; in experiment [5], -3.48%. Moreover, the Percent Effect in experiment [6] was 20.9%; in the experiment filed under Homo sapiens it was 1.49%; in [7] it was 3.23%; in experiment [8], 6.49%; in experiment [9], -21.7%.
Consider `COCCN(C)CCN1CC2(CCN(C3CCCOC3)CC2)OC1=O` (stereo not given), for which the Percent Effect was -2.07% in experiment [1]; 20.8% in experiment [2]; -4.24% in [3]; 3.41% in experiment [4]; 0.295% with Trypanosoma cruzi; -11% in experiment [5]. Besides, the Percent Effect is 16.5% in experiment [6]; 11.4% in the experiment filed under Homo sapiens; 3.23% in experiment [7]; 18.5% in experiment [8]; -6.77% in experiment [9].
As for `c1nc2c(c(C3CC3)n1)CCN(CC1CCOC1)CC2` (stereo not given), the Percent Effect is -4.07% in experiment [1]; 8.11% in [2]; 3.6% in [3]; -7.53% in [4]; 8.31% with Trypanosoma cruzi; 3.5% in experiment [5]. Also, the Percent Effect in experiment [6] is 20.7%; in the experiment listed under Homo sapiens it was 7.05%; in experiment [7] it was 5.41%; in [8] it was 15.4%; in experiment [9], -0.123%.
As to `CCOC(=O)NC(CNC(=O)c1ccccn1)CC(C)C` (stereo not given), the Percent Effect in experiment [1] was -4.62%; in experiment [2], 5.41%; in experiment [3] it was 0.908%; in [4] it was -3.92%; with Trypanosoma cruzi it was -3.03%; in experiment [5], 2.23%. The Percent Effect in experiment [6] was 4.72%; in the experiment filed under Homo sapiens, -2.89%; in experiment [7], 2.15%; in experiment [8], 8.64%; in experiment [9], -5.52%.
In the case of `CC(C)NC(=O)C1CN(C(N)=O)Cc2ccnn2C1` (stereo not given), the Percent Effect in experiment [1] was -0.679%; in experiment [2], 10.7%; in experiment [3], 5.48%; in experiment [4], 1.25%; with Trypanosoma cruzi, 0.579%; in experiment [5], -58.2%. Further, the Percent Effect is 9.91% in experiment [6]; 0.0597% in the experiment filed under Homo sapiens; 3.12% in experiment [7]; 15% in experiment [8]; -5.6% in experiment [9].
Consider `NC(=O)c1ccc(CN2CCCC(N3CCCC3)C2)cc1` (stereo not given), for which the Percent Effect in [1] is -3.01%; in [2], 18.9%; in experiment [3] it was -3.31%; in experiment [4] it was -0.296%; in the experiment with Trypanosoma cruzi, 2.54%; in [5], 5%. Besides, the Percent Effect in [6] was 23.8%; in the experiment listed under Homo sapiens, -1.33%; in experiment [7] it was 7.92%; in experiment [8] it was 15.8%; in experiment [9], -6.1%.
Regarding `Cc1cc(C[C@@H]2COC[C@@H]2NC(=O)CN2CCCN(C)CC2)on1`, the Percent Effect in [1] is -3.19%; in [2], 16.4%; in [3], 2.04%; in [4], 6.47%; in the experiment with Trypanosoma cruzi, 6.27%; in experiment [5], 4.54%. The Percent Effect was 13.3% in experiment [6]; 4.37% in the experiment listed under Homo sapiens; 8.6% in [7]; -55% in experiment [8]; -6.96% in experiment [9].
Turning to `CNC(=O)c1cccc(C2CNCCN2C(C)=O)c1` (stereo not given), the Percent Effect is 0.479% in experiment [1]; 14.9% in [2]; 9.34% in experiment [3]; -6.16% in experiment [4]; -4.15% in the experiment with Trypanosoma cruzi; -0.232% in experiment [5]. Further, the Percent Effect is 10.6% in experiment [6]; 19.3% in the experiment listed under Homo sapiens; 2.15% in experiment [7]; 3.9% in [8]; -8.27% in experiment [9].
Consider `Cc1nc(C2CCCCN2C(=O)c2ccccc2)ncc1C(=O)N(C)C` (stereo not given), for which the Percent Effect in [1] is 0.833%; in experiment [2] it was -5.33%; in experiment [3] it was 7.56%; in experiment [4], 0.633%; in the experiment with Trypanosoma cruzi it was -1.97%; in [5] it was 4.89%. Further, the Percent Effect in experiment [6] amounted to 0.0881%; in the experiment filed under Homo sapiens, 10.8%; in experiment [7] it was 1.06%; in experiment [8], 1.28%; in [9], 0.34%.
As for `Cc1cnn(CC2CCCCN2CC(=O)Nc2c(C)n[nH]c2C)c1` (stereo not given), the Percent Effect in experiment [1] was -3.93%; in [2], 6.33%; in experiment [3] it was 8.13%; in [4], 0.215%; in the experiment with Trypanosoma cruzi it was -4.62%; in experiment [5], -5.81%. For the same compound, the Percent Effect in experiment [6] is 6.86%; in the experiment filed under Homo sapiens it was 16.1%; in [7], 1.04%; in [8] it was 10.1%; in [9] it was -14.4%.
